High-throughput results as filed in PubChem.
In the library only some 12% were active in any assay of this set; here they are far more common.
PLK1 PBD block: PLK1 (human) polo-box domain binding inhibition | P53350 | Plk1 PBD binding of FITC phosphopeptide, fluorescence polarization | Potency, µM, inactives show max response, negative = inhibition, hits mostly inhibitors | 360,000 tested, 2.8% active; also: potency is read from the fitted curve at half-maximal effect; series mostly up to about 57 µM; % is scaled to controls: 0 for no effect and ±100 for the full control effect; nearly all actives have a fitted effect of over 65% in size
Target sequence (P53350 whole entry, looked up, the tested form may be a part): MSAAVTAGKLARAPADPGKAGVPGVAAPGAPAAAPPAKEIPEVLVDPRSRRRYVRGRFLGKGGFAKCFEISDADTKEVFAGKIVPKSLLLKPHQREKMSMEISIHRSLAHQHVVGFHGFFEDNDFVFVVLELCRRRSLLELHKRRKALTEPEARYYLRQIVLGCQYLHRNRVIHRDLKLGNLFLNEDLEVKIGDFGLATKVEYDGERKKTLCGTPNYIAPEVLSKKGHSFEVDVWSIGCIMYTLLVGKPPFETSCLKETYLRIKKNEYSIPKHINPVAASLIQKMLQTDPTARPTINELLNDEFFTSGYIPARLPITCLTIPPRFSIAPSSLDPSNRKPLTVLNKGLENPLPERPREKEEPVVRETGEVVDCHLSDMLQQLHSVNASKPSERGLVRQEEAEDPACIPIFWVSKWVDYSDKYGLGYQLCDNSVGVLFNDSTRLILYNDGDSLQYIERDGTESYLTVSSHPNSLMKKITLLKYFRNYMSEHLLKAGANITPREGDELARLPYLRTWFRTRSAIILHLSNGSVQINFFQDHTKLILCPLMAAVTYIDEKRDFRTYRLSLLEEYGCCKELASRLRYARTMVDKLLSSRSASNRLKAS
JMJD2A Tudor: inhibitors of human JMJD2A Tudor domain | 390,000 tested, 4.4% active | AlphaScreen JMJD2A-Tudor / H3K4me3 peptide binding | O75164 | Potency, µM (doses to about 114 µM), without a hit: top-dose activity change, negative = inhibition, hits mostly inhibitors | AID 504339; also: potency is read from the fitted curve at half-maximal effect; % is scaled to controls: 0 for no effect and ±100 for the full control effect; nearly all actives have a fitted effect of over 50% in size
BAZ2B block: blocks human BAZ2B; Q9UIF8; AlphaScreen BAZ2B-H3K14Ac peptide displacement; Potency, µM (highest dose often 114 µM), for the others: at the top dose activity change, negative = inhibition, usual class: inhibitors; 360,000 tested, 4.4% active; also: potency is read from the fitted curve at half-maximal effect; % is scaled to controls: 0 for no effect and ±100 for the full control effect; nearly all actives have a fitted effect of over 60% in size
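AlphaScreen luminescence quantifies BAZ2B engagement of H3K14Ac peptide; the protein and biotinylated peptide are both at 50 nM final, buffer PBS pH 7.4 with 0.01% Tween-20, all steps at room temperature.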
G9a block: inhibitors of human histone lysine methyltransferase G9a | Q96KQ7 | G9a H3K9 monomethylation, AlphaScreen, 2 h | Potency, µM (top dose mostly 102 µM), inactives show at the top dose activity, negative = inhibition, usual class: inhibitors | 350,000 tested, 8.8% active | AID 504332; also: potency is read from the fitted curve at half-maximal effect; % is scaled to controls: 0 for no effect and ±100 for the full control effect; nearly all actives have a fitted effect of over 75% in size
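AlphaScreen detection with an anti-monomethyl H3K9 antibody quantified product after a 2 h room-temperature reaction containing 500 nM biotinylated H3K9 peptide, 20 µM SAM and 20 nM enzyme, which had been preincubated 15 min with compound.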
HP1b binding inh: HP1-beta chromodomain-methylated histone interaction inhibition; AlphaScreen HP1-beta / biotin-H3K9me3 peptide binding; 390,000 tested, 0.56% active; P83916; Potency, µM (highest dose often 114 µM), for the others: at the top dose activity change, negative = inhibition, most hits filed as inhibitors; also: potency is read from the fitted curve at half-maximal effect; nearly all actives have a fitted effect of over 70% in size
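HP1-beta protein (50 nM final) preincubated 30 min at room temperature with biotinylated H3(1-18)K9me3 peptide (50 nM) in PBS pH 7.4, 0.01% Tween-20, then compound added for 30 min. AlphaScreen streptavidin donor/nickel chelate acceptor beads (10 ug/mL final), 30 min dark, luminescence read.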
PI5P4Ka inh: inhibitors of human PI5P4K alpha. P48426. PI5P4Kalpha enzyme, ADP-Glo luminescence, 60 min; stronger effect = lower value. max response, %. 330,000 tested, 1.2% active. AID 652105; active = max response of -50% or lower; inconclusive = between -30% and -50%; inactive = -30% or higher; also: value at the top dose of about 77 µM; % is scaled to controls: 0 for no effect and ±100 for the full control effect
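Reactions run in 0.038 M HEPES pH 7.4, 0.28 mM EGTA, 0.1% CHAPS and 5% DMSO, with PI5P4Kalpha, substrate, compound and 5 microM ATP final, one hour at room temperature. Readout is ADP-Glo luminescence.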
Starred values were filed as active, the others as inactive; ? = inconclusive; . = not tested or not shown; ! = not active in a repeat; [ ] = remark or other dose. Unless noted, calls follow the shape of the dose curve; as a rule, active = well fitted curve in the direction sought with a large enough effect; inconclusive = small, poorly fitted or top-dose-only effect, or another doubt; inactive = no such curve, though single readings can be large; an effect the other way counts as inactive or inconclusive.

SMILES	PLK1 PBD block	JMJD2A Tudor	BAZ2B block	G9a block	HP1b binding inh	PI5P4Ka inh
CCC(=O)Nc1ccccc1-c1nc2ccccc2n(C(CC)C(=O)Nc2cccc(C(C)=O)c2)c1=O (stereo not drawn)	.	-1%	?	?	56%	.
CCCCC(=O)NCc1ccc2c(c1)cc(C)n2C	-3%	-23%	-6%	8%[59 µM]	8%	1
Cc1cc(C2C(=O)NC(=O)C2=O)c(C)cc1Br (stereo not drawn)	-18%	-26%	.	.	-30%	-30
Cn1c(N2CCN(c3ccccn3)CC2)nc2c1c(=O)n(Cc1ccc(Cl)cc1)c(=O)n2C	-4%	?	?	40µM*	-11%	7
CC(C)CC(=O)Nc1ccnn1C1CCN(C(=O)c2ccc(F)cc2Cl)CC1	-4%	-2%	0%	.	13%	-7
Oc1ccc(Cl)cc1C1=NNC(c2cccs2)C1 (stereo not drawn)	15µM*	-33%[11.4 µM]	-38%	50µM*	-11%	-9
CCCCN(CCCC)CC(O)COc1ccc(Br)cc1 (stereo not drawn)	-8%	1.4µM*	32µM*	7.9µM*	?	-3
Cc1cc(C([O-])=C(C(=S)Nc2ccccc2)[n+]2ccccc2)c(C)n1-c1ccccc1	?	32µM*	.	.	?	-6
COc1cnc(-c2ccccn2)nc1N(C)c1ccccc1	-8%	25µM*	20µM*	?	2%	-2
CCOC(=O)c1cc(S(=O)(=O)Nc2c(C)cc(C)cc2C)[nH]n1	.	-29%	?	18µM*	22%[57 µM]	.
Cn1cccc1Cc1nnc(SCC(=O)Nc2ccccc2)n1-c1ccc(F)cc1	?	?	?	45µM*	36%	-18
Cc1nn(-c2ccc(N3CCCCC3)nn2)c(C)c1CCC(=O)NCc1ccc(Cl)cc1	.	?	?	11%[59 µM]	101%	.
OC(c1ccccc1)(c1nc(/C=C/c2ccc(C(F)(F)F)cc2)cs1)C(F)(F)F (stereo not drawn)	1%	.	.	.	.	7
Cc1cccc(C(C)C)c1NC(=O)C1CN(S(=O)(=O)c2ccccc2)CCN1S(=O)(=O)c1ccccc1 (stereo not drawn)	-2%	-9%	-4%	71µM*	31%	2
COc1ccc(-n2c(Cn3nnc4ccccc43)n[nH]c2=S)cc1	-6%	18µM*	1%	8.9µM*	34%	1
Cc1nc(NC(=O)c2ccccc2)sc1-c1csc(Nc2ccc(Cl)cc2)n1	.	.	-38%[57.1 µM]	45µM*	.	.
C=CCNC(=O)c1ccc(C2SCC(=O)N2Cc2ccccc2)cc1 (stereo not drawn)	-7%	-2%	-17%	50µM*	27%	2
Cc1cc(C)c(-c2csc(Cc3nc(-c4cc5ccccc5oc4=O)cs3)n2)cc1C	27µM*	?	17%	?	31%	-6
CCc1c(-c2ccccc2)nc2ccccc2c1C(=O)NCc1ccc(C)cc1	.	-17%	3%	6%[59 µM]	11%	.
O=C(O)[C@@H]1C[C@@H](C(=O)O)N1	.	.	.	24µM*!	.	.
O=C(NCCCn1ccnc1)/C(=C/c1ccco1)NC(=O)c1cccs1	-10%	-8%[11.4 µM]	79µM*	?	30%	-3
O=C1/C(=C/c2ccc([N+](=O)[O-])cc2)C=C(c2ccccc2)N1c1ccccc1	-22%	-26%	-26%	?	-5%	.
COc1ccc(-c2cc(C(=O)Nc3ccc(C#N)cc3)no2)cc1	.	-30%	5%	15%[59 µM]	27%	.
COC(=O)[C@@H](N)CS	24µM*	?	-31%	8.9µM*	-25%	?
COc1cccc(NC(=O)CSC2=Nc3ccccc3C3=NC(CC(=O)NCCc4ccccc4)C(=O)N23)c1 (stereo not drawn)	.	-21%	9%	34%[59 µM]	20%	.
SMILES	PLK1 PBD block	JMJD2A Tudor	BAZ2B block	G9a block	HP1b binding inh	PI5P4Ka inh
CCN(Cc1ccccc1)C(=O)CCc1nc(CN2CCN(C(=O)c3ccc([N+](=O)[O-])cc3)CC2)no1	-17%	-10%	-33%	79µM*	36%	-6
C=CCN1CCN(C(=O)c2ccc(-c3ccccc3)cc2)CC1	-8%	-25%	-11%	.	12%	-4
O=C(O)c1cc2ccccc2cn1	-3%	0.32µM*	.	.	0%[57 µM]	6
O=C(COC(=O)c1ccccc1)Nc1cccc(S(=O)(=O)NC2=NCCCCC2)c1	27µM*	?	1%	12%[59 µM]	?	-8
Cc1cc2c(cc3c(SCc4ccc(Cl)cc4)nnc(C)n32)o1	.	?	28µM*	4.5µM*	-14%	.
O=C1c2ccccc2C(=O)C1c1cc2ccccc2cn1	.	-23%	.	.	65%	.
CCCCN1CC(=O)N2[C@H]3c4ccc(OC)cc4OC[C@@H]3[C@H](c3ccccc3)[C@]2(C)C1=O	-2%	-26%	?	7%[0.501 µM]	13%	8
Cc1ccc(NC(=O)CN2C(=O)S/C(=C\c3ccc(-c4cccc(C(=O)O)c4C)o3)C2=O)cc1C	19µM*	18µM*	16µM*	18µM*	35µM*	?
CCc1c(C)sc(NC(=O)c2ccccc2[N+](=O)[O-])c1C(N)=O	?	-6%	-6%	45µM*	15%	-23
COCCNC(=O)CCC(=O)N1Cc2cccc(OC)c2Oc2ncccc21	.	-5%	25%[57.1 µM]	4%[59 µM]	60%	.
CC(=O)c1ccccc1NC(=O)COC(=O)CCC1CCCC1	6%	143%	.	.	198%	15
Cc1ccc(C([O-])=C(C(=S)NCc2ccccc2)[n+]2cccc(CO)c2)cc1[N+](=O)[O-]	?	?	.	.	-16%	-7
O=C1CCC(=O)N1OCCOc1ccc(Cl)c2ccccc12	4%	-8%	3%	8%	34%	7
CCc1ccccc1Nc1nn2c(=O)c3ccc(C(=O)NCc4cccs4)cc3nc2s1	.	-19%	?	-35%[12.7 µM]	12%	.
CC(C)(C)NC(=S)NCc1ccco1	-7%	-16%	-9%	79µM*	-4%	5
O=C(Nc1ccc(O)cc1)c1ccc2c(c1)C(=O)N(Cc1ccccc1)C2=O	-4%	-7%	-16%	-9%	14%	-12
Cc1cc(C)nc(/N=C(\N)Nc2ccc3c(c2)OCCO3)n1	-13%	-15%	15%	-8%	55%	-8
C=CCn1c(-c2cccc(S(=O)(=O)N3CCOCC3)c2)n[nH]c1=S	-2%	7.1µM*	4%	7.1µM*	11%	-15
CCC1CCCCN1C(=O)Cn1c(=O)oc2cc(S(=O)(=O)N3CCCCC3)ccc21 (stereo not drawn)	.	-6%	4%	10%[59 µM]	11%	.
CCc1ccc(CN(Cc2cccnc2)C(=O)/C=C/c2ccc(OC)cc2)cc1	20%	-28%	-24%	50µM*	0%	2
COc1cc(NC(=S)N2CCCC(CO)C2)c(OC)cc1Cl (stereo not drawn)	?	-6%	-5%	45µM*	4%	-8
CC(C)N(Cc1ccccc1)C(=O)COC(=O)c1c(F)cccc1F	2%	-10%	.	.	24%[57 µM]	0
COc1ccc(NC(=O)CCCSc2nc(-c3ccco3)cc(C(F)(F)F)n2)cc1	.	1%	-1%	9%[59 µM]	27%	.
